This is a sample that favours compounds with a hit; in the whole collection about 0.9% have one here.
SRC3 TRFRET art: counter-screen for PPARgamma SRC-3 recruitment agonists: TR-FRET artefact | TR-FRET ratio at 8 µM | PPARgamma/SRC-3 format; active compounds read high | actives 0.39% (n = 99,000); in the data active means TR-FRET ratio above about 2000
PPARg SRC1 recr: agonists of human PPARgamma SRC-1 coactivator recruitment. PPARgamma-SRC-1 coactivator recruitment biochemical assay. activation, % at 8 µM. actives 0.41% (n = 200,000). AID 631; in the data active means activation above about 19%;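 further: 0% = DMSO and 100% = reference agonist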
Target sequence (P37231 whole entry, looked up): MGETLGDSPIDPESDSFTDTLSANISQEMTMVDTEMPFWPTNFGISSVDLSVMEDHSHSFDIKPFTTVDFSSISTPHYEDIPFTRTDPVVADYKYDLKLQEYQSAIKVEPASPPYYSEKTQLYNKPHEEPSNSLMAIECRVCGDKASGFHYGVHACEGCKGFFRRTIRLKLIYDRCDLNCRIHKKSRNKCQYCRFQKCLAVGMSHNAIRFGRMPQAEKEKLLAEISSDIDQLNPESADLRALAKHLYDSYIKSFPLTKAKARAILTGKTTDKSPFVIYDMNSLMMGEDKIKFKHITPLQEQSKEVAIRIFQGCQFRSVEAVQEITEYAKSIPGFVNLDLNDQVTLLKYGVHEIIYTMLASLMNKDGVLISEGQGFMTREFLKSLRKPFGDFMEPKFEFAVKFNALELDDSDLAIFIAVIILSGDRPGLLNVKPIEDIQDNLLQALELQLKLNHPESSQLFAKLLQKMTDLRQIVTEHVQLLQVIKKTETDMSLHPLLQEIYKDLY
PPARg SRC3 recr: PPARgamma-driven SRC-3 recruitment agonism | P37231 | biochemical PPARgamma/SRC-3 coactivator recruitment assay | activation, % at 8 µM | actives 0.26% (n = 200,000); in the data active means activation above about 23%;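 further: 0% = DMSO and 100% = reference agonist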
TR-FRET SRC-2 ct: flags TR-FRET format artefacts in PPARgamma SRC-2 recruitment agonist screen. TR-FRET artefact counter-screen; active compounds read high. TR-FRET ratio at 8 µM. actives 0.4% (n = 200,000). AID 1049; in the data active means TR-FRET ratio above about 2000
PPARg SRC2 recr: agonists of SRC-2 recruitment by human PPARgamma; P37231; PPARgamma LBD-SRC-2 recruitment, biochemical; activation, % at 8 µM; actives 0.34% (n = 200,000);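 further: 0% = vehicle and 100% = reference agonist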
SRC1 TRFRET art: TR-FRET artefact, counter-screen to PPARgamma/SRC-1 agonist assay; AID 1051; TR-FRET ratio at 8 µM; TR-FRET detection artefact counter-screen, emission ratio; active compounds read high; actives 0.34% (n = 99,000); in the data active means TR-FRET ratio above about 2300
PPARg SRC2 ag: confirmation of agonists of SRC-2 recruitment by human PPARgamma. shares compounds with PPARg SRC3 recr. biochemical SRC-2 recruitment by PPARgamma. activation, % at 8 µM. actives 52% (n = 790);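 further: 0% = vehicle alone and 100% = reference agonist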
PPARg SRC1 ag: confirmation of agonists of SRC-1 recruitment by human PPARgamma | shares compounds with PPARg SRC3 recr | PPARgamma–SRC-1 coactivator recruitment biochemical assay | activation, % at 8 µM | actives 43% (n = 790) | AID 1300; in the data active means activation above about 20%;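 further: 0% = vehicle wells and 100% = reference agonist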
PPARg SRC3 ag: confirmation of agonists of SRC-3 recruitment by human PPARgamma; shares compounds with PPARg SRC3 recr; biochemical PPARgamma-SRC-3 coactivator recruitment, agonist mode; activation, % at 8 µM; actives 29% (n = 790); in the data active means activation above about 24%;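 further: 0% = vehicle wells and 100% = reference agonist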
* marks the source's active call; other numbers are inactive results; / = no result given; ! = not confirmed by another sample. Unless noted, no stated cut-off is given here; in the data, active means activation above about 22%; inactive means the rest.

SMILES | SRC3 TRFRET art | PPARg SRC1 recr | PPARg SRC3 recr | TR-FRET SRC-2 ct | PPARg SRC2 recr | SRC1 TRFRET art | PPARg SRC2 ag | PPARg SRC1 ag | PPARg SRC3 ag
O=C(c1ccccc1)c1c[nH]c(C(=O)NNc2ccccc2)c1 | 1487 | -6 | 2 | 1466 | 6 | 1766 | / | / | /
Brc1cc(Br)c2nc(-c3cccs3)ccc2c1 | / | 23* | 52* | 2365* | 45* | / | 36* | 24* | 24
C/C(=N/NS(=O)(=O)c1ccc(Cl)cc1)c1cccc(NC(=O)c2ccc(Cl)cc2Cl)c1 | / | 18 | -1 | 1666 | 24* | / | 7 | 8 | 5
COc1ccccc1Nc1nc(C)cc(=O)[nH]1 | / | 7 | 6 | 1643 | -5 | / | / | / | /
COc1cc2cc3c(N)c(C(=O)NCc4ccco4)sc3nc2cc1OC | / | 21* | 23 | 1949 | 14 | / | 2 | 2 | 3
Cc1nc(N)sc1C(=O)Nc1ccccc1 | / | 2 | 4 | 1547 | -4 | / | / | / | /
COc1cc(N=Nc2c(C)n(C)n(-c3ccccc3)c2=O)ccc1N | 1714 | 28* | 11 | 1662 | 22 | 1943 | 2 | 2 | 3
O=C(NCc1nc2ccccc2[nH]1)c1ccc(S(=O)(=O)N2CCOCC2)cc1 | / | 3 | 1 | 1535 | 6 | / | / | / | /
N#Cc1cc2c(nc1SCc1cccc(Cl)c1)CCCCC2 | / | 18 | -2 | 1696 | 17 | / | / | / | /
Fc1ccc(Br)cc1C1C=C(c2ccc(Br)s2)Nc2ncnn21 (configuration not stated) | 3060* | 46* | 32* | 2711* | 51* | 3232* | 54* | 35* | 39*
CCn1c(=O)cc(SCC(=O)N2CCN(Cc3ccc4c(c3)OCO4)CC2)c2ccccc21 | / | 45* | 42* | 2608* | 55* | / | 27* | 17 | 18
CCOC(=O)c1sc2nc(C)[nH]c(=S)c2c1C | 2353* | 25* | 20 | 2175* | 35* | 2663* | 30* | 23* | 21
CCOc1ccc(NC(=O)CN2C(=O)CSC2=O)cc1 | 1600 | 8 | 0 | 1710 | 3 | 1730 | / | / | /
Cc1cccc(-n2c(=S)[nH]c3sc4c(c3c2=O)CCc2ccccc2-4)c1 | 2699* | 26* | 21 | 2315* | 36* | 2821* | 34* | 22* | 24*
CCOCCCNC(=O)/C(C#N)=C/c1ccc(Cl)c([N+](=O)[O-])c1 | 1683 | 16 | 30* | 1826 | 11 | 1865 | 10 | 19 | 20
N#C/C(=C\c1ccc(N2CCOCC2)o1)c1nc2ccccc2[nH]1 | / | 25* | 23 | 1740 | 26* | / | 4 | 13 | 11
O=C(OC1Cn2c(=O)ccc(=O)n2C1)c1ccccc1 | 1520 | -1 | 2 | 1515 | 6 | 1726 | / | / | /
CSc1cc(-c2ccc(Cl)cc2)[nH]c(=O)c1C#N | 1471 | 3 | -2 | 1403 | -5 | 1498 | / | / | /
CN(C)c1ccc(/C=C/c2ccc3c4ccccc4ccc3[n+]2-c2ccccc2)cc1 | 2137* | 47* | 28* | 2446* | 49* | 2287 | 30* | 20* | 23
CC(=O)c1sc(NC(=O)CCCOc2ccc(Cl)cc2)nc1C | 2343* | 22* | 20 | 2055* | 27* | 2292 | 19 | 16 | 12
CCCN(CCC)CCCNC(=O)c1cc2c(=O)[nH]c3ccccc3c2n1C | 1380 | -2 | -1 | 1538 | 3 | 1663 | / | / | /
COc1cc(-c2nc3ccccc3s2)ccc1O | / | 23* | 31* | 2089* | 30* | / | 30* | 33* | 23
N#Cc1c(-c2ccccc2Cl)cc(-c2ccccc2)[nH]c1=S | 1776 | 8 | 6 | 1570 | 3 | 1755 | / | / | /
Cc1cc(C)nc(-n2nc(C)cc2NC(=O)CN2CCCC(C)C2)n1 (configuration not stated) | / | 20* | 13 | 1531 | 15 | / | 4 | 4 | 2
N#C/C(=C\c1ccc(N2CCCCC2)o1)C(N)=O | 1746 | 21* | 11 | 1938 | 15 | 2106 | -2 | 3 | 0
SMILES | SRC3 TRFRET art | PPARg SRC1 recr | PPARg SRC3 recr | TR-FRET SRC-2 ct | PPARg SRC2 recr | SRC1 TRFRET art | PPARg SRC2 ag | PPARg SRC1 ag | PPARg SRC3 ag
COc1ccc(NS(=O)(=O)c2ccc(N3CCOCC3)c(NC(=O)c3ccc(OC)cc3)c2)cc1 | 1564 | 7 | 0 | 1682 | -1 | 1747 | / | / | /
CCN(CC)c1ccc(/C=C2\NC(=O)NC2=O)cc1 | 1594 | 15 | 13 | 1573 | 25* | 2555* | 11 | 9 | 7
Cc1noc2ncnc(Sc3ccc(Br)cc3)c12 | 1543 | -3 | 2 | 1748 | 6 | 1839 | / | / | /
Cc1nnc(NC(=O)c2sc3ccccc3c2Cl)s1 | / | 16 | 16 | 1652 | 2 | / | / | / | /
Nc1ccc(Nc2nc(-c3ccncc3)cs2)cc1 | / | 11 | 33* | 1644 | 19 | / | 5 | 3 | 3
CCOC(=O)c1ccccc1NC(=O)CN(c1ccc(OCC)cc1)S(C)(=O)=O | 1429 | 9 | 6 | 1495 | 6 | 1952 | / | / | /
O=C(N/N=C/c1ccc([N+](=O)[O-])o1)c1cc(-c2ccc(-c3ccccc3)cc2)nc2ccccc12 | 1306 | 7 | -3 | 1407 | -4 | 1568 | / | / | /
Cc1ccc(C)c(-n2c3nc(=O)[nH]c(=O)c-3cc3cc([N+](=O)[O-])ccc32)c1 | 1545 | 13 | 23* | 1510 | -3 | 1662 | 11 | 13 | 21
Oc1ccc(N=Cc2ccc(-c3cccs3)s2)cc1 | / | 37* | 24 | 1957 | 26* | / | 53* | 46* | 30*
O=C1c2ccccc2C(=O)c2c1ccc(C(=O)N1CCCCC1)c2NCCO | / | 21* | 21 | 1568 | 5 | / | 13 | 8 | 5
COc1ccc(C(=O)C[n+]2ccc3c(c2)nnn3-c2ccccc2)cc1 | 1477 | 2 | 3 | 1547 | 3 | 1557 | / | / | /

Source: PubChem BioAssay
